biological target: RIPE3b1 activator (MafA, endogenous) (Mus musculus, UniProt Q8CF90 SEQ:1-359); experiment: competition; B4/5 roughly 20-fold more effective competitor than B4; conditions: protein: extract; tags: beta cell line nuclear extract (betaTC-3, Min6); label: 32P; dsDNA, one strand shown
Description: To define the factors associated with B4 and B5 mediated regulation, gel shift experiments were performed with probes spanning B4, B5, and B4+B5 (B4/5) and βTC-3 or MIN6 cell nuclear extracts (FIG. 12). Two common protein-DNA complexes were detected with the B4 and B4+B5 probes (labeled as A and B in FIG. 12B), whereas no binding was found with B5 (data not shown). The binding affinity of B4 and B4/5 for these complexes was determined with the wild type and B4+B5 double mutant site (B4+B5MT) competitors.

RIPE3b1 activator (MafA, endogenous), sequence (Q8CF90 whole entry): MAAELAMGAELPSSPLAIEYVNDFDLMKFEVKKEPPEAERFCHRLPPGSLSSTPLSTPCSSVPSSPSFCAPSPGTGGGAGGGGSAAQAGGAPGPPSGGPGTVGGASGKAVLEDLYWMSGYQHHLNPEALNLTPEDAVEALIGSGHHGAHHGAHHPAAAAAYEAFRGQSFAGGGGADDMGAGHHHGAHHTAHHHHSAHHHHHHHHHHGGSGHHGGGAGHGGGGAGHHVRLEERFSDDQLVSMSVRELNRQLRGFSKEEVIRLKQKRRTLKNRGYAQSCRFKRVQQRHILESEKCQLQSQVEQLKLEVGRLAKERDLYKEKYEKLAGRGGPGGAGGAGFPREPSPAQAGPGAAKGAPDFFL

Sequence	binding signal [fold]
AGCTTTCTTTTTGCAAAGCACAGCAT	~20

— patent publication US20050118148, “Compositions and methods related to mammalian Maf-A” (published 2005)
